Values joined by “and” are separate entries in the source; they are usually repeats but may differ in a detail not shown here. Equal values may be shown once. Results filed as inconclusive are left out. Some structures have more than one record in an assay (separate samples or runs), and their calls can disagree. Active and inactive are the calls of the source. Unless noted, calls follow the shape of the dose curve; as a rule, active = well fitted curve in the direction sought with a large enough effect in the repeat runs; inconclusive = weak or mixed curves; inactive = no such curve, though single readings can be large; an effect the other way counts as inactive or inconclusive.

Test [1] can be described thus: qHTS assay to identify small molecule antagonists of the constitutive androstane receptor (CAR) signaling pathway - cell viability counter screen (AID 1224837). Also: nearly all actives have a fitted effect of over 45% in size. A digest of the protocol: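 Fluorescence from CellTiter-Fluor served as the viability signal. Human hepatoma HepG2 cells stably bearing hCAR and CYP2B6-2.2kb received compound plus CITCO (50 nM final) for 23 hr.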
For orientation: Quantitative high-throughput screening tests each substance at several concentrations.

In test [2] the target is Nuclear receptor subfamily 1 group I member 3 (Homo sapiens) (UniProt Q14994). Description: qHTS assay to identify small molecule antagonists of the constitutive androstane receptor (CAR) signaling pathway (AID 1224838).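 Also: HepG2 cells stably expressing hCAR with CYP2B6 luciferase reporter stimulated by CITCO; nearly all actives have a fitted effect of over 40% in size.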 Also: potency is read from the fitted curve at half-maximal effect. A digest of the protocol: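 Quantitative HTS in double-stable HepG2-CYP2B6-hCAR cells. After 4 h plating, cells get compound (15 concentrations) and CITCO at 50 nM final, incubate 24 h at 37 C, then ONE-Glo luminescence is read.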
Sequence of Nuclear receptor subfamily 1 group I member 3 (Homo sapiens) (Q14994 whole entry, looked up): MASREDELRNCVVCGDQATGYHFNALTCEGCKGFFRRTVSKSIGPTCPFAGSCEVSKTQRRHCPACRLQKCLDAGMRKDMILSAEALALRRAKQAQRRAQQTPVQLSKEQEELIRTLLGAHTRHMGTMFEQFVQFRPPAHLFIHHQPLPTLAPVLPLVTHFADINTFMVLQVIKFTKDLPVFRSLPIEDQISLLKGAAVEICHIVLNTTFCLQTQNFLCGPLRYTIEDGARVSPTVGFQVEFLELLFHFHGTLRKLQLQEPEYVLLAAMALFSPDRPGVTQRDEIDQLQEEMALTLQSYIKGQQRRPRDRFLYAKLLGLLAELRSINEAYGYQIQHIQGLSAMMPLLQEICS

Test [3] shares this target. In words: qHTS assay to identify small molecule agonists of the constitutive androstane receptor (CAR) signaling pathway (AID 1224839). Also: nearly all actives have a fitted effect of over 15% in size. Also: potency is read from the fitted curve at half-maximal effect.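 As to activation: HepG2 cells stably carrying human CAR and a CYP2B6 luciferase reporter.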 A digest of the protocol:
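Compounds tested at 15 concentrations on HepG2 cells stably harbouring hCAR and CYP2B6-2.2kb reporter constructs, co-treated with PK11195 (0.75 uM final), 24 h at 37 C; luminescent reporter signal quantified.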

Test [4] is described as follows: qHTS assay to identify small molecule antagonists of the estrogen related receptor signaling pathway with the pleiotropic PPARgamma coactivator (PGC) from Tox21 10K library - cell viability counter screen (AID 1224840; active = well fitted cell-killing curve with a large enough effect in the repeat runs, not every such curve was filed as active; also: nearly all actives have a fitted effect of over 40% in size; also: potency is read from the fitted curve at half-maximal effect). A digest of the protocol: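 Compounds in DMSO, alongside positive and negative controls, were pinned onto PGC/ERR cells (2,000 per well). Exposure lasted 17.5 hours at 37 C, followed by a 30-minute CellTiter-Fluor incubation and fluorescence reading.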

Test [5] in a line: qHTS assay to identify small molecule agonists of the hypoxia (HIF-1) signaling pathway - cell viability counter screen (AID 1224844; calls by dose curve; also: nearly all actives have a fitted effect of over 50% in size; also: potency is read from the fitted curve at half-maximal effect). A digest of the protocol:
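Luminescent ATP content (CellTiter-Glo, 30 min, room temperature) served as the viability measure in HRE-bla ME-180 cells exposed to compounds for 17 hrs in low-serum medium (0.5% dialyzed FBS).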

Test [6] can be described thus: qHTS RealTime-Glo MT Cell Viability Assay in HepG2 cells - 24 hour (AID 1224867). Also: nearly all actives have a fitted effect of over 50% in size. Also: potency is read from the fitted curve at half-maximal effect. A digest of the protocol:
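HepG2 suspension premixed with RealTime-Glo reagents is plated at 600 cells per well and left 5 h at 37 C/5% CO2. Compounds in DMSO then go in, and bioluminescence reflecting viable cell number is recorded over 40 h.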

A short description of test [7]: qHTS RealTime-Glo MT Cell Viability Assay in HEK293 cells - 32 hour (AID 1224868). Also: nearly all actives have a fitted effect of over 50% in size. Also: potency is read from the fitted curve at half-maximal effect. A digest of the protocol: (§1)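 Reads taken at 0, 8, 16, 24, 32 and 40 h from the same wells. HEK293 cells (600/well) carried RealTime-Glo reagents from seeding, with compound added after a 5 h settle at 37 C.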
A short description of test [8]: A CellTox Green Cytotoxicity Assay to monitor cytotoxicity in HEK293 cells - 0 hour (AID 1224869). Also: nearly all actives have a fitted effect of over 50% in size. A digest of the protocol:
(§2)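 Each value comes from one timepoint of a single continuous run in which HEK293 cells with CellTox Green were exposed to compound for up to 40 h at 37 C, dye fluorescence rising with cell death.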

Test [9] can be described thus: qHTS RealTime-Glo MT Cell Viability Assay in HepG2 cells - 40 hour (AID 1224870). Also: nearly all actives have a fitted effect of over 50% in size. Also: potency is read from the fitted curve at half-maximal effect. A digest of the protocol:
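Real-time viability: cells seeded at 600 per well together with NanoLuc and cell-permeant prosubstrate, compounds added after 5 h incubation. Luminescence tracked at 0, 8, 16, 24, 32 and 40 h of exposure.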

Test [10] is described as follows: A CellTox Green Cytotoxicity Assay to monitor cytotoxicity in HEK293 cells - 40 hour (AID 1224871). Also: nearly all actives have a fitted effect of over 45% in size. Also: potency is read from the fitted curve at half-maximal effect. A digest of the protocol:
as §2

Test [11] is described as follows: qHTS RealTime-Glo MT Cell Viability Assay in HEK293 cells - 16 hour (AID 1224872). Also: nearly all actives have a fitted effect of over 50% in size. Also: potency is read from the fitted curve at half-maximal effect. A digest of the protocol: as §1
Test [12] has as its target Thyrotropin receptor (Homo sapiens) (UniProt P16473). Description: qHTS assay to identify small molecule agonists of the thyroid stimulating hormone receptor (TSHR) signaling pathway (AID 1224843; calls by dose curve; also: nearly all actives have a fitted effect of over 45% in size). A digest of the protocol:
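Screening of the Tox21 10K collection used HEK293 cells engineered with TSHR at 800 cells per well. After a 30-min room-temperature compound exposure, HTRF cAMP reagents were added and fluorescence recorded 1 h later.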

Test [13] is described as follows: qHTS assay to identify small molecule agonists of H2AX (AID 1224845; active = well fitted activation curve with a large enough effect in the signal ratio in the repeat runs, not every such curve was filed as active; the % refers to the signal ratio). A digest of the protocol:
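Phospho-H2AX Ser139 measured by HTRF (ex 320 nm; em 665 and 620 nm) after 24 hr antibody incubation. Compounds, 15 concentrations, 0.76% DMSO, were applied to CHO-K1 cells for 3hr at 37C before lysis.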

A short description of test [14]: qHTS assay to identify small molecule agonists of H2AX - cell viability counter screen (AID 1224847; calls by dose curve; also: nearly all actives have a fitted effect of over 30% in size; also: potency is read from the fitted curve at half-maximal effect). A digest of the protocol: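 Compounds tested at 15 concentrations were incubated 3 hr at 37C with wild-type CHO-K1 cells; cellular ATP-based luminescence (CellTiter-Glo) indicated viability.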
Test [15] in a line: qHTS assay to identify small molecule agonists of the constitutive androstane receptor (CAR) signaling pathway - cell viability counter screen (AID 1224836). Also: nearly all actives have a fitted effect of over 45% in size. Also: potency is read from the fitted curve at half-maximal effect. A digest of the protocol:
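23 h treatment, 37 C, 5% CO2. Cell line: HepG2 stably expressing hCAR with a CYP2B6-2.2kb construct. Co-treatment: PK11195, 0.75 uM final. Read-out: CellTiter-Fluor fluorescence intensity.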

A short description of test [16]: qHTS assay to identify small molecule antagonists of the estrogen related receptor signaling pathway with the pleiotropic PPARgamma coactivator (PGC) from Tox21 10K library (AID 1224841; call rule not given here; also: potency is read from the fitted curve at half-maximal effect). A digest of the protocol: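 Compound exposure ran 18 hours at 37 C in PGC/ERR cells (2,000/well) that had first rested 6 hours in a 37 C/5% CO2 incubator. Luciferase activity was then detected with One-Glo after a 30-minute room-temperature step.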

Test [17] in a line: qHTS assay to identify small molecule agonists of the estrogen related receptor signaling pathway with the pleiotropic PPARgamma coactivator (PGC) from Tox21 10K library (AID 1224842). Also: nearly all actives have a fitted effect of over 15% in size. A digest of the protocol:
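Luminescence from One-Glo (30 min, room temperature) measured after PGC/ERR cells had 18 h at 37 C with pinned compound (23 nL in DMSO). Cells had been seeded at 2,000 per well and pre-incubated 6 h.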

Test [18] is described as follows: qHTS assay to identify small molecule agonists of the hypoxia (HIF-1) signaling pathway (AID 1224846; active = well fitted activation curve with a large enough effect in the signal ratio in the repeat runs, not every such curve was filed as active; the % refers to the signal ratio). A digest of the protocol:
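Measured by blue/green FRET after loading CCF4-AM: beta-lactamase expressed from a hypoxia response element in ME-180 cells. Test agents were delivered in DMSO and left 17 hrs; cells had been plated 5 hrs earlier in low-serum (0.5% dialyzed FBS) medium.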

Test [19] is described as follows: qHTS assay to identify small molecule antagonists of the estrogen related receptor (ERR) signaling pathway from Tox21 library (AID 1224848). Also: nearly all actives have a fitted effect of over 50% in size. Also: potency is read from the fitted curve at half-maximal effect. A digest of the protocol: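 Antagonist-mode screen of the Tox21 10K library in an NTP-provided ERR reporter cell line; 18 h compound exposure at 37 C, luminescence measured with ONE-Glo.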
A short description of test [20]: qHTS assay to identify small molecule agonists of the estrogen related receptor (ERR) signaling pathway from Tox21 library (AID 1224849; calls by dose curve; also: nearly all actives have a fitted effect of over 15% in size). The note with it: ERR reporter cell line, ONE-Glo luciferase, 18 h; at 92.4 µM (top of the series). A digest of the protocol: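 We plated ERR reporter cells, waited 6 h, added compounds in DMSO by pin tool and incubated them 18 h at 37 C. ONE-Glo was then added and luminescence read after 30 min.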
% is scaled to controls: 0 for no effect and ±100 for the full control effect.

Sequence of Thyrotropin receptor (Homo sapiens) (P16473 whole entry, looked up): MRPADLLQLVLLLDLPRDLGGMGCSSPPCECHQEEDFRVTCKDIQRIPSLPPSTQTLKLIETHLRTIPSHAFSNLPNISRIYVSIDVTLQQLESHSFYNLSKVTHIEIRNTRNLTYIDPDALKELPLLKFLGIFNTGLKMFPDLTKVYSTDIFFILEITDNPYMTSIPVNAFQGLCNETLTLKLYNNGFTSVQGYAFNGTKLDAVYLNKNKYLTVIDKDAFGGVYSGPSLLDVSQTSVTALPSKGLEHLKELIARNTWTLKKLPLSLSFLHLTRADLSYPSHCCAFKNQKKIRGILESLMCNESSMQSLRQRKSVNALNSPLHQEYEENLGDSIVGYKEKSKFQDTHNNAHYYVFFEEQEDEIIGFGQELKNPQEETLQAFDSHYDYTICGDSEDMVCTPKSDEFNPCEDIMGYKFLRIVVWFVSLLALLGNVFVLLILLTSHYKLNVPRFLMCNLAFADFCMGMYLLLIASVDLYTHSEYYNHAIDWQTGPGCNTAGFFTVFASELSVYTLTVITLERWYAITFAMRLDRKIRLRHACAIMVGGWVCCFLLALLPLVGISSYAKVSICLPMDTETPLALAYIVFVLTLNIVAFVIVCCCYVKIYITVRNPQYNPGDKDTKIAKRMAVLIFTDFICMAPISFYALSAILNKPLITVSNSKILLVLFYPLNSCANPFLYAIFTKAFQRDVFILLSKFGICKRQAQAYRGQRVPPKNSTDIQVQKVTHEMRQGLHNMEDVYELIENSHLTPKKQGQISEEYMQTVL

With `CCN(CC)CCOc1ccc(/C(=C(\Cl)c2ccccc2)c2ccccc2)cc1`, the Potency result in test [1], in [2], in test [3] and in test [8] was “inactive” each time. Besides, the Potency was 49.6 µM (active) in [4]; 39.7 µM (active) in [5]; 28.1 µM (active) and 23.9 µM (active) in test [6]; 14.1 µM (active) and 19 µM (active) in test [7]; 17.7 µM (active) and 23.9 µM (active) in test [9]; 19.9 µM (active) and 23.9 µM (active) in test [10]. Besides, in [11], the Potency was 14.1 µM (active) and 21.3 µM (active).

As to `Nc1ccc2cc3ccccc3cc2c1`, the Potency result in test [2], in [4], in test [12], in test [13], in test [14] and in [6] was “inactive” each time. The Potency entry in test [8], in test [9], in [10] and in [11] was “inactive” throughout. Further, the Potency in test [3] was 27.8 µM (active) and 48.6 µM (active).

With `COc1ccc(CCN(C)CCCC(C#N)(c2ccc(OC)c(OC)c2)C(C)C)cc1OC` (stereo unspecified), the Potency in test [15] was 48.5 µM (active). For the same molecule, the Potency result in [4], in test [5], in test [14], in [8] and in test [10] was “inactive” each time.

For `O=C(O[C@@H]1Cc2c(O)cc(O)cc2O[C@@H]1c1cc(O)c(O)c(O)c1)c1cc(O)c(O)c(O)c1`, the Potency entry in test [2], in [3], in test [5], in [14], in test [8] and in [10] was “inactive” in each case. Moreover, in test [11], the Potency was 11.9 µM (active).

`CC(=O)CC(C)=O`: the Potency result in [15], in [4], in [16], in test [17], in test [12] and in [5] was “inactive” each time. The Potency result in test [13], in test [18], in [14], in test [19], in test [6] and in [8] was “inactive” in each case. In addition, the Potency result in [9], in [10] and in [11] was “inactive” each time. The activity change, positive = activation in [20] was 3.5% (inactive).

For `CC(C)CCCCCCc1ccc(O)cc1`, the Potency in test [2] was 1.11 µM (active); in test [3] it was “inactive and 17.2 µM (active)”; in [4], 48.6 µM (active); in [5], 11.2 µM (active); in test [14], 91.4 µM (active) and 56.6 µM (active); in [6], 22.3 µM (active) and inactive. Also, the Potency in [7] is 2.23 µM (active); in test [9], 25 µM (active) and inactive; in [10], 19.8 µM (active) and 38.9 µM (active); in test [11], 3.96 µM (active). Further, the Potency result in [8] is “inactive”.

For `Nc1ccc(O)cc1`, the Potency was 35.7 µM (active) and inactive in [4]; 45 µM (active) and inactive in test [16]; 50.9 µM (active) and inactive in test [5]; 22.5 µM (active) and inactive in test [19]; 32.1 µM (active) and inactive in test [7]; 25.5 µM (active) and inactive in test [10]. Besides, in test [11], the Potency is 40.4 µM (active) and inactive. The Potency result in test [12], in test [18], in [14], in test [6], in test [8] and in test [9] was “inactive” in each case. The activity change, positive = activation in [20] was -66.4% (inactive).

(Values after PubChem BioAssay (Tox21).)
